Source: PubChem BioAssay AID1903 (Southern Research Specialized Biocontainment Screening …, 2009)
“And” between values parts separate entries of the source, which are not always exact repeats. Identical values can stand only once. The whole screen tested about 310,000 compounds, of which about 1,200 (0.39%) were called active. No rule for the calls is given here. The list is a sample of the results. Potency and affinity values are given separately.

These compounds were tested against Large T antigen (Simian virus 40) (UniProt P03070) (assay: TAg ATPase/helicase activity blockers – biochemical (AID 1903)). Conditions: SV40 large T antigen ATPase/helicase inhibition assay; at 20 µM; hits give high values.
Sequence of Large T antigen (Simian virus 40) (P03070 whole entry, looked up): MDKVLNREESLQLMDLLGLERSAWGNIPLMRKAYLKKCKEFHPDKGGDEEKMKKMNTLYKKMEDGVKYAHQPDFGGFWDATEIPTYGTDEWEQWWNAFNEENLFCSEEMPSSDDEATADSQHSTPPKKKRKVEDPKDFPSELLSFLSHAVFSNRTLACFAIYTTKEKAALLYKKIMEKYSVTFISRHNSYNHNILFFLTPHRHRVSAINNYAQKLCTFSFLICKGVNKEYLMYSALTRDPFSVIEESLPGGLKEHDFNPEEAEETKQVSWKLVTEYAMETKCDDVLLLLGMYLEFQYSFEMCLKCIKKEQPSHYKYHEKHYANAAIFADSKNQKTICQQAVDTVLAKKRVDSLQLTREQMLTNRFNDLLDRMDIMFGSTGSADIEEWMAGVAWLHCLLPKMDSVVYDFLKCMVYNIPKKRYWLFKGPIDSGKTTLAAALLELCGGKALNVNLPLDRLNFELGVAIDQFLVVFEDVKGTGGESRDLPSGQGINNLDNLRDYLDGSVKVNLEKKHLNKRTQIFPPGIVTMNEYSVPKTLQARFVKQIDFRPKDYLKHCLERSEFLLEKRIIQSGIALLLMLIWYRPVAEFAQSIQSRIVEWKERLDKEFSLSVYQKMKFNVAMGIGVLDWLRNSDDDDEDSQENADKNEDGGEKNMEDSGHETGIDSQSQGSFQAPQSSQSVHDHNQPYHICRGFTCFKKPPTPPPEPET

inhibition, inactive:
Cc1cc(-c2nnc(CCC(=O)N(C)C(C)c3cccs3)o2)no1 (stereo not drawn) 22%
CCC(C)N(C(=O)COC(=O)COc1c(C)cc(C)cc1C)C1CCS(=O)(=O)C1 (stereo not drawn) 7.34%
COCC1CCN(C(=O)c2ccc3oc(Cc4ccc(Cl)cc4)nc3c2)C1 (stereo not drawn) 11.1%
Cc1sc2ncnc(Sc3ccccc3C(=O)Nc3ccc(C#N)cc3)c2c1C 9.82%
Cc1nn(-c2ccccc2)c(Cl)c1/C=N\NC(=O)c1cncc(Br)c1 22%
CC(=O)c1ccc(N2C(=O)NC3(CCCCC3)C2=O)cc1 3.35%
COc1cccc(-c2nc(CS(=O)(=O)CC(=O)Nc3cc(C)ccc3C)c(C)o2)c1 15.6% and 1.41%
CCN(CC)S(=O)(=O)c1ccc(N/N=C/c2cccnc2)nc1 9.01%
COc1ccc(/C=N/Nc2cc(C)nc(NS(=O)(=O)c3ccc(C)cc3)n2)cc1 11.9%
COc1cccc(/C=N/Nc2cc(Cl)nc(C)n2)c1O 21%
Cc1nc(Cl)cc(N/N=C/c2ccc(O)cc2O)n1 24.5%
CCN(CC)S(=O)(=O)c1ccc(N/N=C/c2ccc(O)cc2O)nc1 21.6%
Cc1cc(N/N=C/c2ccc(O)cc2)nc(NS(=O)(=O)c2ccccc2)n1 10.1%
COc1ccccc1C(=O)N/C(=C/c1cccc([N+](=O)[O-])c1)C(=O)Nc1cccc(C(=O)O)c1 -0.39%
O=C(O)CN1C(=O)c2ccc(Oc3ccc([N+](=O)[O-])cc3)cc2C1=O 7.08%
CCOCCCn1c(SCC(=O)Nc2ccc3[nH]c(=O)[nH]c3c2)nc2ccccc2c1=O 10.2%
O=C(Cc1c(Cl)cccc1Cl)N/N=C/c1cccnc1 17.8%
COc1cc(C(=O)CSc2nnc(-c3ccc(O)cc3)n2CC2CCCO2)ccc1NC(C)=O (stereo not drawn) 4.93%
COc1ccc(CCN2C(=O)NC(NS(=O)(=O)c3ccc(Cl)cc3)(C(F)(F)F)C2=O)cc1OC (stereo not drawn) 12.9%
O=C(COC(=O)C1COc2ccccc2O1)Nc1cccc(S(=O)(=O)N2CCCCC2)c1 (stereo not drawn) 11.3%
CN(c1ccc(C(=O)Nc2ccc3c(c2)OCO3)cc1)S(C)(=O)=O 14.1%
COc1ccc2c(C)c(CC(=O)N3CCN(C(=O)C4COc5ccccc5O4)CC3)c(=O)oc2c1C (stereo not drawn) 12%
Cc1c(CC(=O)N2CCN(C(=O)C3COc4ccccc4O3)CC2)c(=O)oc2c(C)c(O)ccc12 (stereo not drawn) 24.4%
